# From PubChem BioAssay (NCATS)
# Results filed as inconclusive are left out. Active and inactive are the calls of the source. Calls follow the shape of the dose curve; as a rule, active = well fitted inhibition curve with a large enough effect; inconclusive = small, poorly fitted or top-dose-only effect; inactive = flat fitted curve, though single readings scatter.
# Tested on: MCC-26
# Assay: qHTS assay to identify novel small-molecules to repurpose for Merkel cell carcinoma treatment (AID 1296009); also: nearly all actives have a fitted effect of over 60% in size
# Settings: MCC and control cell lines, CellTiter-Glo viability, 72 h; series mostly up to 46 µM; activity change, negative = cytotoxicity: at the top concentration
# From the text: MCC is a rare and aggressive neuroendocrine skin cancer with limited treatment options. Approximately 80% of MCCs have the Merkel cell polyomavirus (MCPyV) DNA integrated into the host genome (virus-positive: VP-MCC) and viral oncogenes drive oncogenesis. The remaining MCCs are virus-negative (VN-MCC) and are caused by UV mutagenesis. To identify novel treatments for VP-MCC and/or VN-MCC we screened three VP-MCC cell lines (WAGA, MKL-1, MKL-2), three VN-MCC cell lines (MCC-13, MCC-26, UISO), and four immortalized, non-transformed control cell lines (HaCaT, HEK293T, CRL7250, NIH-3T3) against ~2,400 compounds in the NCGC Pharmaceutical Collection (NPC) and ~1,900 compounds in the Mechanism Interrogation PlatE (MiPE). Using cell viability as a readout (CellTiter-Glo assay) we found both overlapping and distinct drugs that can be repurposed for the treatment of VP-MCC and VN-MCC.
# A high-throughput screen was conducted in 1536-well white flat bottom plates (Corning) on a Kalypsys robotic system. Cell lines WAGA, MKL-1, MKL-2, MCC-13, MCC-26, UISO, HaCaT, HEK293T, CRL7250, and NIH-3T3 were screened against 2 small molecule annotated drug libraries NPC and MIPE in dose response (8 and 11 pt. respectively) measuring cell viability after 72 hours of incubation. […] A 1,536 pintool (Kalypsys) was used to transfer 23 nL of compound in DMSO to the 1,536-well assay plates. After 72 hr incubation at 37 degree celsius, 2.5 uL of CellTiter-Glo (Promega) was dispensed into each well using a BiorapTR. Plates were incubated at room temperature for 10 min, transferred to a ViewLux (PerkinElmer) and the luminescence was recorded using an exposure time of 2 seconds. Relative luminescence units (RLUs) were normalized to in-plate controls (no cells as a positive (cytotoxicity) control, DMSO as negative control) and the normalized data was processed using NCATS in-house software.
# % is scaled to controls: 0 for no effect and ±100 for the full control effect; potency is read from the fitted curve at half-maximal effect.
SMILES,Potency,"activity change, negative = cytotoxicity"
Cc1cnc(Nc2ccc(CN3CCOCC3)cc2)nc1Nc1cccc(S(=O)(=O)NC(C)(C)C)c1,8.33 µM (active),–
Cn1cnc2c(F)c(Nc3ccc(Br)cc3F)c(C(=O)NOCCO)cc21,–,-6.04% (inactive)
CC(=O)O[C@H]1C[C@@H]2CC[C@H]3[C@H]4C[C@H]([N+]5(C)CCCCC5)[C@@H](OC(C)=O)[C@@]4(C)CC[C@@H]3[C@@]2(C)C[C@H]1[N+]1(C)CCCCC1,–,-1.1% (inactive)
O=c1[nH]c(=O)n([C@H]2C[C@@H](O)[C@@H](CO)O2)cc1C=CBr,–,-2.72% (inactive)
C[C@@H]1CC[C@@]2(OC1)OC1CC3C4CC=C5CC(O)CCC5(C)C4CCC3(C)C1[C@@H]2C (stereo not given in full),–,-14.2% (inactive)
NC(=NCCCCCCN=C(N)N=C(N)Nc1ccc(Cl)cc1)N=C(N)Nc1ccc(Cl)cc1,–,-4.33% (inactive)
Cc1ccc(-n2[nH]c(C)c(N=Nc3cccc(-c4cccc(C(=O)O)c4)c3O)c2=O)cc1C,–,-20.1% (inactive)
CN(C)c1ccc2cc(C(=O)N[C@@H](CCCN=C(N)CCl)C(=O)NCc3ccccc3)ccc2c1,–,-9.39% (inactive)
CN1C(C(=O)Nc2ccccn2)=C(O)c2sc(Cl)cc2S1(=O)=O,–,0.261% (inactive)
CCN(CC)CCNC(=O)c1c(C)[nH]c(C=C2C(=O)Nc3ccc(F)cc32)c1C,38.2 µM (active),–
O=C1NC(O)CCN1[C@@H]1O[C@H](CO)[C@H](O)[C@H]1O (stereo not given in full),–,6.29% (inactive)
COC(=O)[C@@H]1[C@H]2C[C@@H]3c4[nH]c5ccccc5c4CCN3C[C@@H]2CC[C@@H]1O,–,-12.6% (inactive)
COC1=C(OC)C(=O)C(CC=C(C)CCC=C(C)CCC=C(C)CCC=C(C)CCC=C(C)CCC=C(C)CCC=C(C)CCC=C(C)CCC=C(C)CCC=C(C)C)=C(C)C1=O,–,-3.43% (inactive)
C[C@@H]1[C@H](C)CC[C@]2(C(=O)O)CC[C@]3(C)C(=CC[C@@H]4[C@@]5(C)C[C@@H](O)[C@H](O)[C@@](C)(CO)[C@H]5CC[C@]43C)[C@@H]12,–,6.69% (inactive)
Cn1cc(C[C@@H](N)C(=O)O)c2ccccc21,–,0.466% [at 16.1 µM] (inactive)
CC(C)(O)CC[C@@H](O)[C@](C)(O)[C@H]1CC[C@@]2(O)C3=CC(=O)[C@@H]4C[C@@H](O)[C@@H](O)C[C@]4(C)[C@@H]3CC[C@]12C,–,-22.6% (inactive)
CC(C(C)N1CC(=O)NC(=O)C1)N1CC(=O)NC(=O)C1 (stereo not given),–,11.8% (inactive)
C#C[C@]1(O)CC[C@@H]2[C@@H]3CCC4=CC(=O)CC[C@@H]4[C@H]3CC[C@@]21CC,–,-22.2% (inactive)
CC(=O)N[C@H]1[C@@H]([C@H](O)[C@H](O)CO)OC(C(=O)O)=C[C@@H]1N=C(N)N,–,0.817% (inactive)
CC1(C)[C@H](O[C@H]2O[C@H](C(=O)O)[C@@H](O)[C@H](O)[C@H]2O[C@@H]2O[C@H](C(=O)O)[C@@H](O)[C@H](O)[C@H]2O)CC[C@@]2(C)[C@H]1CC[C@]1(C)[C@H]2C(=O)C=C2[C@H]3C[C@@](C)(C(=O)O)CC[C@]3(C)CC[C@]21C,–,-3.19% (inactive)

SMILES,Potency,"activity change, negative = cytotoxicity"
CCCCOc1ccc(C(=O)Nc2ccc(F)cc2F)cc1,–,-1.95% (inactive)
Cc1cnc(NC(=O)Nc2cc(Br)c(C)cc2OC[C@@H]2CNCCO2)cn1,–,-11% (inactive)
CC(C=CC=C(C)C=CC1=C(C)CCCC1(C)C)=CC=CC=C(C)C=CC=C(C)C=CC1=C(C)CCCC1(C)C,–,-0.329% (inactive)
COc1ccnc2[nH]cc(C(=O)C(=O)N3CCN(C(=O)c4ccccc4)C[C@@H]3C)c12,–,3.89% (inactive)
CC1(C)O[C@@H]2C[C@H]3[C@@H]4CCC5=CC(=O)C=C[C@]5(C)[C@@H]4[C@@H](O)C[C@]3(C)[C@]2(C(=O)CO)O1,–,-7.15% (inactive)
CCCc1nc(C(C)(C)O)c(C(=O)O)n1Cc1ccc(-c2ccccc2-c2nn[nH]n2)cc1,–,1.91% (inactive)
CCCCC(=O)O[C@]1(C(=O)CO)[C@@H](C)C[C@H]2[C@@H]3CCC4=CC(=O)C=C[C@]4(C)[C@@]3(F)[C@@H](O)C[C@@]21C,–,-10.1% (inactive)
O=C(C=Cc1ccc(CN(CCO)CCc2c[nH]c3ccccc23)cc1)NO,1.18 µM (active),–
CC[C@H](CC[C@@H](C)[C@H]1CC[C@H]2[C@@H]3CC=C4C[C@@H](O)CC[C@]4(C)[C@@H]3CC[C@]12C)C(C)C,–,6.09% (inactive)
CON=C(C(=O)N[C@@H]1C(=O)N2C(C(=O)O)=C(CSC(=O)c3ccco3)CS[C@H]12)c1csc(N)n1,–,-0.587% (inactive)
CC(Oc1ccc(O)cc1)(P(=O)(O)O)P(=O)(O)O,–,-8.57% (inactive)
CC(=O)[C@]1(O)Cc2c(O)c3c(c(O)c2[C@@H](O[C@H]2C[C@H](N)[C@@H](O)[C@H](C)O2)C1)C(=O)c1ccccc1C3=O,1.32 µM (active),–
COc1cccc2c1C(=O)c1c(O)c3c(c(O)c1C2=O)C[C@@](O)(C(=O)CO)C[C@@H]3O[C@H]1C[C@H](N)[C@H](OC2CCCCO2)[C@H](C)O1 (stereo not given in full),3.72 µM (active),–
FC(F)(F)c1ccc(Nc2nc3ccc(Oc4ccnc(-c5ncc(C(F)(F)F)[nH]5)c4)cc3[nH]2)cc1,–,-6.97% (inactive)
C[N+]1(C)[C@@H]2C[C@@H](OC(=O)C(O)(c3cccs3)c3cccs3)C[C@H]1[C@@H]1O[C@@H]12,–,-6.91% (inactive)
O=C(O)C(=O)Nc1cccc(C2=NN=N[N]2)c1,–,1.09% (inactive)
O=C1CSC(=O)N1C(CCc1ccncc1)COc1ccc(-c2cccc([N+](=O)[O-])c2)cc1 (stereo not given),–,-4.64% (inactive)
C[C@H](O)[C@@H]1C(=O)N2C(C(=O)O)=C(S[C@@H]3CN[C@H](CNS(N)(=O)=O)C3)[C@@H](C)[C@@H]12,–,-9.67% (inactive)
OC[C@H]1OC(O)C[C@@H](O)[C@H]1O (stereo not given in full),–,-8.52% (inactive)
COC(=O)[C@H](CCCN=C(N)N)NS(=O)(=O)c1ccc(C)cc1,–,-0.0988% (inactive)
